The results in this text go back to PubChem BioAssay (NCATS).

Test [1] is described as follows: High-throughput drug toxicity screening in the BPDCN cell line Gen2.2 (AID 1224824; call rule not given here;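 note: cells exposed to compounds for 48 h before reading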). To be noted: Gen2.2 BPDCN cells; at 45.8 µM (top of the series). Summed up: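 CellTiter-Glo luminescence after 48 h compound exposure of Gen2.2 cells; percent activity set with DMSO as 100% and bortezomib (9.2 uM final) as 0%. Cells seeded at 500 per well, RPMI + 10% FBS, 37 °C.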

Test [2] is described as follows: High-throughput drug toxicity screening in the BPDCN cell line Cal-1 (AID 1224825; call rule not given here). Conditions: Cal-1 BPDCN cell viability, qHTS; at 45.8 µM (top of the series). An outline of the steps: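 Exponentially growing Cal-1 cells, 500 per well in phenol red-free RPMI with 10% FBS, were exposed to compounds for 48 h at 37 °C, 5% CO2. Viability was read by CellTiter-Glo luminescence and normalised to DMSO (100%) and 9.2 uM bortezomib (0%).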
In general terms: In qHTS, concentration-response curves come from the screen itself.

Test [3] in a line: qHTS assay for measurement of the activity of small molecule inhibitors on Zika virus induced Caspase-3 activity in human iPSC derived neural progenitor cells (hNPCs) (AID 1224857). Note: nearly all actives have a fitted effect of over 65% in size. Note: potency is the fitted concentration of half-maximal effect. Summed up:
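Caspase-3/7 induction by a 6-hour ZIKV infection was quantified with a luminescent Caspase-Glo 3/7 reagent incubated 30 minutes at room temperature. Compounds were preincubated with hNPCs for 1 hour; inhibition was calculated against uninfected and infected control wells.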

Test [4] in a line: qHTS assay for measurement of the activity of small molecule inhibitors on Zika virus induced Caspase-3 activity in human astrocytoma cells (AID 1224859).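 Note: plate controls were ZIKV-infected untreated cells for no effect and uninfected cells for full effect.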 An outline of the steps: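 In SNB-19 cells plated at 250 cells/well and grown 16-20 h, compounds were applied 1 h before ZIKV (2 FFU/cell). Six hours later caspase-3/7 luminescence was recorded.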
Test [5] is described as follows: Immunotoxin (SS1P) sensitization/mitigation study. Vehicle arm (DMEM) (AID 1159513; call rule not given here; note: potency is the fitted concentration of half-maximal effect).

Inconclusive results are not listed. Active and inactive are the calls of the source. Unless noted, calls come from the whole dose curve; as a rule, active = well fitted inhibition curve with a large enough effect; inconclusive = small, poorly fitted or top-dose-only effect; inactive = no such curve, though single readings can be large or run the other way.

As to `CC(C)[C@]12O[C@@H]1[C@@H]1O[C@]13[C@]1(O[C@H]1C[C@@H]1C4=C(CC[C@@]13C)C(=O)OC4)[C@H]2O`, the cell viability, % of control (lower = more cytotoxic) in test [1] stood at 4.5%. Also, the viability (% of control) in test [2] came out at 2.1%. In addition, the Potency result in test [3] and in test [4] was “inactive” throughout.

`C[C@@]12OC(=O)[C@]1([C@@H](O)[C@@H]1C=CCCC1)NC(=O)[C@H]2CCCl`: the cell viability, % of control (lower = more cytotoxic) in test [1] is 5.68%. The viability (% of control) in test [2] was determined as 3.86%. In addition, the Potency entry in test [3] and in test [4] was “inactive” throughout.

For the compound `CCNC(=O)C[C@@H]1N=C(c2ccc(Cl)cc2)c2cc(OC)ccc2-n2c(C)nnc21`, in test [1], the cell viability, % of control (lower = more cytotoxic) was 12.3%. In addition, the viability (% of control) in test [2] was 7.23%. For the same compound, the Potency result in test [3] and in test [4] was “inactive” throughout.

Take `COc1cc2cc(c1Cl)N(C)C(=O)C[C@H](OC(=O)C(C)C)[C@]1(C)O[C@H]1[C@H](C)[C@@H]1C[C@@](O)(NC(=O)O1)[C@H](OC)C=CC=C(C)C2`: the cell viability, % of control (lower = more cytotoxic) in test [1] came to 10.1%. Besides, in test [2], the viability (% of control) stood at 4.31%. For the same compound, the Potency entry in test [3] and in test [4] was “inactive” each time.

As to `C[C@]12CC[C@@H]3[C@@H](CCC4=CC(=O)CC[C@@H]43)[C@@H]1CC[C@@H]2OC(=O)CCc1ccccc1`, the cell viability, % of control (lower = more cytotoxic) in test [1] turned out to be 119%. Besides, the viability (% of control) in test [2] stood at 104%. For the same compound, the Potency result in test [3] and in test [4] was “inactive” each time.

Regarding `COC[C@H]1OC(=O)c2coc3c2[C@@]1(C)C1=C(C3=O)[C@@H]2CC[C@H](O)[C@@]2(C)C[C@@H]1OC(C)=O`, in test [1], the cell viability, % of control (lower = more cytotoxic) amounted to 5.55%. Moreover, the viability (% of control) in test [2] turned out to be 9.36%. For the same compound, the Potency result in test [3] and in test [4] was “inactive” throughout.

`Cc1c(C(=O)Nc2cccc(C(F)(F)F)c2)cc(-c2ccccc2)n1CCCN1CCOCC1`: in test [5], the Potency is 23.5 µM (active). For the same compound, the cell viability, % of control (lower = more cytotoxic) in test [1] was found to be 52.7%. Besides, the Potency entry in test [4] is “inactive”.

As to `Cc1c(N)nc([C@H](CC(N)=O)NC[C@@H](N)C(N)=O)nc1C(=O)N[C@H](C(=O)N[C@@H](C)[C@H](O)[C@@H](C)C(=O)N[C@@H](C(=O)NCCc1nc(-c2nc(C(=O)NCCC[S+](C)C)cs2)cs1)[C@@H](C)O)C(O[C@H]1O[C@H](CO)[C@H](O)[C@@H](O)[C@@H]1O[C@H]1O[C@H](CO)[C@@H](O)[C@H](OC(N)=O)[C@H]1O)c1cnc[nH]1` (stereo partly drawn), in test [1], the cell viability, % of control (lower = more cytotoxic) came to 132%. Besides, the viability (% of control) in test [2] was found to be 16%. Also, in test [3], the Potency entry is “inactive”.

Regarding `COC1=C[C@@H]2[C@@H]3Cc4ccc(OC)c(O)c4[C@]2(CCN3C)CC1=O`, the cell viability, % of control (lower = more cytotoxic) in test [1] is 69.4%. The viability (% of control) in test [2] is 12.3%. The Potency result in test [3] and in test [4] was “inactive” in each case.

For the compound `CC[C@@H]1[C@@H](C)O[C@@](O)([C@@H](C)[C@H](O)[C@H](C)[C@H]2OC(=O)C=CC=C[C@@H](C)[C@@H]([C@@H](C)[C@@H](O)[C@H](C)[C@@]3(O)C[C@H](O[C@H]4C[C@H](O)[C@H](O)[C@H](C)O4)[C@H](CC)[C@@H](C)O3)OC(=O)C=CC=C[C@@H]2C)C[C@H]1O[C@H]1C[C@H](O)[C@H](O)[C@H](C)O1`, the cell viability, % of control (lower = more cytotoxic) in test [1] amounted to 11.5%. Also, the viability (% of control) in test [2] worked out at 3.46%. Further, the Potency entry in test [3] and in test [4] was “inactive” in each case.

As to `N=c1c2c(-c3ccccc3)c(-c3ccccc3)n(Cc3ccccc3)c2ncn1C1CCC(O)CC1` (stereo not drawn), the cell viability, % of control (lower = more cytotoxic) in test [1] came out at 130%. Besides, the viability (% of control) in test [2] turned out to be 11.7%. The Potency result in test [3] and in test [4] was “inactive” throughout.

For `CC1=NN=C(c2ccc(N)cc2)c2cc3c(cc2C1)OCO3`, the cell viability, % of control (lower = more cytotoxic) in test [1] is 244%. Also, the viability (% of control) in test [2] turned out to be 12.1%. For the same compound, the Potency entry in test [3] and in test [4] was “inactive” each time.

Take `COc1cc(N2CCC(N3CCN(C)CC3)CC2)ccc1Nc1ncc(Cl)c(Nc2ccccc2S(=O)(=O)C(C)C)n1`: the Potency in test [5] was 5.26 µM (active).

On to `C[C@@H]1CC[C@@]2(OC1)O[C@H]1C[C@H]3[C@@H]4CC=C5C[C@@H](O[C@@H]6O[C@H](CO)[C@@H](O[C@@H]7O[C@@H](C)[C@H](O)[C@@H](O)[C@@H]7O)[C@H](O)[C@@H]6O[C@@H]6O[C@@H](C)[C@H](O)[C@@H](O)[C@@H]6O)CC[C@]5(C)[C@@H]4CC[C@]3(C)[C@@H]1[C@H]2C`, for which the cell viability, % of control (lower = more cytotoxic) in test [1] was determined as 10.6%. Moreover, the viability (% of control) in test [2] was 12.9%. In addition, the Potency entry in test [3] and in test [4] was “inactive” each time.

As to `CN1[C@H]2CC(O)C[C@H]1[C@H]1O[C@H]12` (stereo partly drawn), in test [1], the cell viability, % of control (lower = more cytotoxic) was 21.9%. In addition, in test [2], the viability (% of control) stood at 52.9%. Besides, in test [3], the Potency result is “inactive”.

Turning to `C#CC1(O)CCC2C3CCC4=CC(=O)CCC4(C)C3CCC21C` (stereo not drawn), in test [1], the cell viability, % of control (lower = more cytotoxic) came to 168%. In addition, the viability (% of control) in test [2] was found to be 100%. For the same compound, the Potency result in test [3] and in test [4] was “inactive” each time.

With `CN(C)NC(=O)CCC(=O)O`, the cell viability, % of control (lower = more cytotoxic) in test [1] was 121%. The viability (% of control) in test [2] came to 96.3%. The Potency result in test [3] and in test [4] was “inactive” each time.

Take `Clc1ccccc1C(c1ccccc1)(c1ccccc1)n1cccn1`: the cell viability, % of control (lower = more cytotoxic) in test [1] came to 108%. In test [2], the viability (% of control) turned out to be 108%. Moreover, the Potency result in test [3] was “inactive”.

In the case of `CC(C)[C@H]1C(=O)N[C@H](CO)Cc2c[nH]c3cccc(c23)N1C`, the cell viability, % of control (lower = more cytotoxic) in test [1] came out at 391%. Further, the viability (% of control) in test [2] is 82.8%. Moreover, the Potency in test [3] is 23.5 µM (active). For the same compound, the Potency entry in test [4] is “inactive”.

In the case of `CCN1CCN(C(=O)Cc2ccc(Nc3ncc(F)c(Nc4ccc(C(=O)Nc5ccccc5Cl)cc4)n3)cc2)CC1`, the cell viability, % of control (lower = more cytotoxic) in test [1] came to 2.73%. Further, the viability (% of control) in test [2] came out at 2.31%. Further, the Potency entry in test [3] and in test [4] was “inactive” each time.
